Active and inactive are the calls of the source.
Experiments:
[1] = compound effects on lung adenocarcinoma cell viability – A549, calcein-AM fluorescence, 48 h, basal, profiling panel (AID 1162); conditions: higher = more signal
[2] = compound effects on differentiated 3T3-L1 adipocyte viability – cell-based, 3T3-L1 adipocytes, calcein-AM fluorescence, 48 h, basal, profiling panel (AID 1163); conditions: 3T3-L1 adipocytes viability, higher = more signal
[3] = compound effects on hepatocellular carcinoma cell viability – HepG2, calcein-AM fluorescence, 48 h, basal, profiling panel (AID 1164); conditions: higher = more signal
[4] = compound effects on multiple myeloma cell viability – MM1S, calcein-AM fluorescence, 48 h, basal, profiling panel (AID 1165); conditions: higher = more signal
[5] = calcein-AM signal in unstimulated myeloma cells – cell-based, calcein-AM fluorescence, 48 h, PK04 Diversity Set, profiling panel (AID 1166); conditions: RPMI8226 myeloma viability, higher = more signal;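 further: cells grown under basal conditions without added stimulus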
[6] = JC-1 mitochondrial signal, unstimulated HepG2 cells – cell-based, JC-1 fluorescence, 24 h, 100 nL compound, profiling panel (AID 1167); conditions: HepG2 mitochondrial potential, higher = more signal
[7] = JC-1 mitochondrial signal, unstimulated adipocytes – cell-based, JC-1 fluorescence, 3T3-L1 adipocytes, 24 h, 100 nL compound, profiling panel (AID 1168); conditions: JC-1 mitochondrial fluorescence, higher = more signal, called active from +8 up or from −8 down
[8] = JC-1 mitochondrial signal, unstimulated myeloma cells – cell-based, JC-1 fluorescence, RPMI8226, 24 h, 100 nL compound, profiling panel (AID 1169); conditions: JC-1 mitochondrial potential fluorescence, higher = more signal
[9] = JC-1 mitochondrial signal, unstimulated MM1S myeloma – cell-based, JC-1 fluorescence, 24 h, 100 nL compound, profiling panel (AID 1170); conditions: MM1S mitochondrial potential, higher = more signal
[10] = resazurin metabolic signal in A549 cells – cell-based, resazurin fluorescence, 24 h, PK04 Diversity Set, profiling panel (AID 1171); conditions: A549 viability, higher = more signal, called active from +8 up or from −8 down
Further: test concentration not given here.

Compound | z-score [1] | z-score [2] | z-score [3] | z-score [4] | z-score [5] | z-score [6] | z-score [7] | z-score [8] | z-score [9] | z-score [10]
CCOC(=O)C[C@H]1[C@H](OC(=O)c2ccc(-c3ccccc3)cc2)[C@@H](NC(=O)C2CCCCC2)c2cc(OCCCO)ccc2N1C(=O)Cc1ccc(OC)cc1 | -0.869 | 0.0396 | -0.216 | -0.581 | -0.938 | 0.801 | -0.199 (inactive) | 0.823 | 0.488 | -0.0129 (inactive)
CC(C)C(=C=CC[C@H](O)c1cccc(OCCO)c1)C[C@H](O)c1ccccn1 | 1.65 | -0.0875 | 0.731 | 0.301 | 0.942 | 0.807 | 0.259 (inactive) | 0.509 | -0.803 | 1.26 (inactive)
C=C(COC)/C(=C/C[C@@H](OC(=O)c1ccncc1)c1ccccc1OCCO)c1cnc2ccccc2c1 | 0.746 | 0.317 | -0.316 | -3.18 | -0.986 | 2.78 | -1.16 (inactive) | -0.527 | 1.61 | 0.268 (inactive)
CCCCCCc1nc(-c2ccc(OC)nc2)c(C)c2c1[Si](C(C)C)(C(C)C)OC2 | -0.405 | 1.26 | 0.002 | -2.26 | -2.79 | 0.103 | 0.251 (inactive) | -0.641 | 0.498 | 0.863 (inactive)
COc1ccc([Si](C)(C)[C@@H]2[C@@H](CC(=O)N(CCO)Cc3ccccc3)O[C@]3(C(=O)N(Cc4cccc(I)c4)c4ccccc43)[C@H]2C)cc1 | -1.09 | 1.05 | -1.59 | -2.55 | -4.25 | 0.198 | 1.5 (inactive) | -1.2 | -1.68 | -2.97 (inactive)
CCCCC(=C=CC[C@H](O)c1cccc(OCCO)c1)C[C@H](O)c1cc(Cl)cc(Cl)c1O | 0.827 | -0.241 | 0.358 | -3.12 | -1.24 | 0.0773 | 0.309 (inactive) | -0.00147 | -1.05 | 1.57 (inactive)
C=C(CCCC)/C(=C/C[C@@H](OC(C)=O)c1ccc(OCCO)cc1)c1cc(C(=O)OC)ccc1OC | -0.144 | -0.703 | 0.447 | -3.33 | -3.24 | 0.621 | -1.5 (inactive) | -0.826 | -1.3 | 0.293 (inactive)

Source: PubChem BioAssay
